The values below come from ChEMBL document CHEMBL3988442, “University of Dundee, Small-Polar-MMV Screening Library” (2021).

For some assays here: Entries with a potency or affinity are not part of this list.

Common to all, as to design: scale not given: direction of the effect not stated beside the values
For experiment [1], the target named is Protein translocase subunit SecA (Escherichia coli (strain K12)) (UniProt P10408). As to the kind of experiment: Assay to Identify E. coli SecA ATPase Inhibitors. The class given is functional. The note with it: 30 µM.
Experiment [2] concerns the target T1, Ubiquitin-activating enzyme e1, putative (Leishmania donovani (strain BPK282A1)) (UniProt E9BSI1).
T1 sequence (whole entry): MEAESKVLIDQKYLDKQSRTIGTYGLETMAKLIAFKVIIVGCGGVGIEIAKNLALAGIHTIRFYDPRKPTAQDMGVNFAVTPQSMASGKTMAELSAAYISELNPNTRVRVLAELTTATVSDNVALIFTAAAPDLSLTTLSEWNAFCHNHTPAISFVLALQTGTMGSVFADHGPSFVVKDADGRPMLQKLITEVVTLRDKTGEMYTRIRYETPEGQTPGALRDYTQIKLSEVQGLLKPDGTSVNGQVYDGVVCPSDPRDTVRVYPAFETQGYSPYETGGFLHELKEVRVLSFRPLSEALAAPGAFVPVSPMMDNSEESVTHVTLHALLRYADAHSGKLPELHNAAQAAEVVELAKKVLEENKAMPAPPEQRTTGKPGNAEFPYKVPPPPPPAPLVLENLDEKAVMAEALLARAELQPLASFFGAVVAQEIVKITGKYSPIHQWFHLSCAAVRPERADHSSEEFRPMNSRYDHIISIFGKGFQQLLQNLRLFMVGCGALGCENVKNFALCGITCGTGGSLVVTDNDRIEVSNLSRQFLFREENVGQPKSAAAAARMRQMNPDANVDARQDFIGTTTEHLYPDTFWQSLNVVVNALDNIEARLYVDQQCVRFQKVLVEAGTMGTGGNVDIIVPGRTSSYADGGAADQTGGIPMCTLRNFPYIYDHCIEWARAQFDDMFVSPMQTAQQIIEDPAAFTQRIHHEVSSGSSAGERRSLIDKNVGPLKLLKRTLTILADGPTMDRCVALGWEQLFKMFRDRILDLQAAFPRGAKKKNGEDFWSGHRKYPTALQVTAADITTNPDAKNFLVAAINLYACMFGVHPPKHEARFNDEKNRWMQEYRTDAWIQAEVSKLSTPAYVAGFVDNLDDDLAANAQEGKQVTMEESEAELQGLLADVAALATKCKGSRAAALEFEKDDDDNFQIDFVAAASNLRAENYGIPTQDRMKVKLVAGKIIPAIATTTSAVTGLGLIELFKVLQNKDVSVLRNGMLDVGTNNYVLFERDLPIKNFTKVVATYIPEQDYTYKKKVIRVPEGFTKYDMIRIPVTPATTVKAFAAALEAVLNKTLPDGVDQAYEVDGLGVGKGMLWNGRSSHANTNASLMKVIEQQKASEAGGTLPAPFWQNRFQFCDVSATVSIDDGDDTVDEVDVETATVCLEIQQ
The experiment can be described thus: Leishmania donovani Ubiquitin Activating Enzyme (LdE1). In kind it is functional. As to conditions: 30 µM.

For experiment [3], the target named is AMP-activated protein kinase, AMPK (Homo sapiens) (UniProt P54646+O43741+P54619+Q9UGJ0+Q9Y478+Q13131+Q9UGI9). The experiment can be described thus: AMP-dependent Kinase enzyme assay. An in vitro enzyme assay that detects ADP turnover that is directly proportional to AMPK activity. This uses naive AMPK that is activated during the assay with MK-8722. In kind it is functional. As to conditions: 30 µM.

Experiment [4] deals with Sialic acid-binding Ig-like lectin 9 (Homo sapiens) (UniProt Q9Y336). As to the kind of experiment: Hs-Siglec9 ALPHAscreen SOP 20170721. The note with it: 10 µM. (Alpha assays give light when donor and acceptor beads are brought close together.)
For the next experiment, the system named is Trypanosoma cruzi. As to the kind of experiment: Trypanosoma cruzi phosphomannomutase and mannose-1-phosphate guanylyltransferase assay. The class given is functional. As to conditions: 10 µM.
Experiment [5] addresses T2, Arginase-2, mitochondrial (Homo sapiens) (UniProt P78540).
T2 sequence (whole entry): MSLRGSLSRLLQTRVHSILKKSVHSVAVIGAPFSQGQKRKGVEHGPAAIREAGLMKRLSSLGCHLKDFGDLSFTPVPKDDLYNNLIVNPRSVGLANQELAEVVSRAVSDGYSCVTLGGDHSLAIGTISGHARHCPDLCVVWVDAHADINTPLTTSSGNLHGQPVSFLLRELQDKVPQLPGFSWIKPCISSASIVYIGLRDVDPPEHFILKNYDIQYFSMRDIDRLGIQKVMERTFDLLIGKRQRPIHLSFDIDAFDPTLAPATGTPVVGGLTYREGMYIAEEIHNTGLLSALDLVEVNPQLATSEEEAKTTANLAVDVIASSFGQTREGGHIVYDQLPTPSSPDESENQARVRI
The experiment can be described thus: in vitro enzyme assay to detect the production of urea directly proportional to the activity of Arginase II. Note: in the data most compounds retested in dose-response had high values. The class given is functional. As to conditions: 33.3 µM.

Experiment [6] addresses T3, Proteasome subunit beta (Trypanosoma cruzi) (UniProt O96673).
T3 sequence (whole entry): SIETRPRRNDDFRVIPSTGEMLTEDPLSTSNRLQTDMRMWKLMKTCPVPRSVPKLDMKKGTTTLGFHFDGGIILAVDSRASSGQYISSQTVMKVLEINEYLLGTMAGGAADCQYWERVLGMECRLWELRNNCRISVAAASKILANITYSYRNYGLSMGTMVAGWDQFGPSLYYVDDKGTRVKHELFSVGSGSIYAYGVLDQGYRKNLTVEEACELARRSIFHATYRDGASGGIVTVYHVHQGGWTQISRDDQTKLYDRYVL
As to the kind of experiment: Trypanosoma cruzi proteasome chymotrypsin-like activity (TcProtChymo) assay. Note: in the data most compounds retested in dose-response had high values. In kind it is functional. The note with it: 9.37 µM.

The species entered for the next experiment is Homo sapiens. The experiment can be described thus: To identify inhibition of the IFN signalling (Jak-Stat) pathway via expression of an eGFP reporter gene under the control of an IFN-stimulated response element (ISRE) containing MxA promoter. In kind it is functional. The note with it: 30 µM. A general note: A reporter such as luciferase makes a cellular process visible.

Experiment [7] concerns the target T4, Tyrosyl-tRNA synthetase, putative (Trypanosoma cruzi (strain CL Brener)) (UniProt Q4DSP6).
T4 sequence (whole entry): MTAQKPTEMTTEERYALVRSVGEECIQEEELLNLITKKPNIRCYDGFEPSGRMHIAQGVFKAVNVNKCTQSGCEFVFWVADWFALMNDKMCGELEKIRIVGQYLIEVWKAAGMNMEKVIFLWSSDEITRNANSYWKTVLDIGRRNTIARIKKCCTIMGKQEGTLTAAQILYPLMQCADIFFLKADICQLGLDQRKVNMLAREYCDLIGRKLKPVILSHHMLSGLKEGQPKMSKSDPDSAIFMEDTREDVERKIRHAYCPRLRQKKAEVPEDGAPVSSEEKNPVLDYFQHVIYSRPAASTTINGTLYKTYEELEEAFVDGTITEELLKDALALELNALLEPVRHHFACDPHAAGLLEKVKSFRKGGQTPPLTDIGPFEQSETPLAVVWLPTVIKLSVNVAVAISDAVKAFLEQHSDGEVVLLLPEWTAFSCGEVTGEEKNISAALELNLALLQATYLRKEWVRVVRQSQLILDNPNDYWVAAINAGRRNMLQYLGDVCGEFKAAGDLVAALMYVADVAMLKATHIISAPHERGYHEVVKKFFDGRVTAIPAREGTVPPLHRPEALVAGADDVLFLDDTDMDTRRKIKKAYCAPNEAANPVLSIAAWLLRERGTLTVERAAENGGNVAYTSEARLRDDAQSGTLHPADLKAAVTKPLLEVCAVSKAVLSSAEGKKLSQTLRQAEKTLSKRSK
The experiment can be described thus: Trypanosoma cruzi tyrosyl tRNA synthetase (TcYRS) _High Tyrosine SOP. Note: in the data most compounds retested in dose-response had high values. In kind it is functional. The note with it: 30 µM.

In experiment [8] the target is T4, Tyrosyl-tRNA synthetase, putative (Trypanosoma cruzi (strain CL Brener)). The experiment can be described thus: Trypanosoma cruzi tyrosyl tRNA synthetase (TcYRS) SOP. The class given is functional. The note with it: 30 µM.
Experiment [9] addresses Chromo domain-containing protein 1 (Saccharomyces cerevisiae (strain ATCC 204508 / S288c) (Baker's yeast)) (UniProt P32657). The experiment can be described thus: ScCHD-1 Enzyme Inhibition Assay. Note: in the data most compounds retested in dose-response had high values. In kind it is functional. The note with it: 30 µM.

Chain of Sialic acid-binding Ig-like lectin 9 (Homo sapiens) (Q9Y336 whole entry): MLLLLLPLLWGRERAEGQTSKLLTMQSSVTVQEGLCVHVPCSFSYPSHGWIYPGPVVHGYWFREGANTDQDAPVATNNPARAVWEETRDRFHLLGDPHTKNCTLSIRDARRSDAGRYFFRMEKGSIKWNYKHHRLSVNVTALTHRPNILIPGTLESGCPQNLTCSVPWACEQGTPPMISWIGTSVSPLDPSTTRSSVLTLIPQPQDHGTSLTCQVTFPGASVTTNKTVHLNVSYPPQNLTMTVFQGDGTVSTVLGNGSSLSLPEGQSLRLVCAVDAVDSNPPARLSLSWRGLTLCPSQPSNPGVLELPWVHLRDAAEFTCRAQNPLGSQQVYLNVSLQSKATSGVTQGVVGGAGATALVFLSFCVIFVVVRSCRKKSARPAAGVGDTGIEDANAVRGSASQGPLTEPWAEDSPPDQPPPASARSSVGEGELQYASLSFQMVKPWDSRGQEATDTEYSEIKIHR
Chain of Chromo domain-containing protein 1 (Saccharomyces cerevisiae (strain ATCC 204508 / S288c) (Baker's yeast)) (P32657 whole entry, the tested form may be a part): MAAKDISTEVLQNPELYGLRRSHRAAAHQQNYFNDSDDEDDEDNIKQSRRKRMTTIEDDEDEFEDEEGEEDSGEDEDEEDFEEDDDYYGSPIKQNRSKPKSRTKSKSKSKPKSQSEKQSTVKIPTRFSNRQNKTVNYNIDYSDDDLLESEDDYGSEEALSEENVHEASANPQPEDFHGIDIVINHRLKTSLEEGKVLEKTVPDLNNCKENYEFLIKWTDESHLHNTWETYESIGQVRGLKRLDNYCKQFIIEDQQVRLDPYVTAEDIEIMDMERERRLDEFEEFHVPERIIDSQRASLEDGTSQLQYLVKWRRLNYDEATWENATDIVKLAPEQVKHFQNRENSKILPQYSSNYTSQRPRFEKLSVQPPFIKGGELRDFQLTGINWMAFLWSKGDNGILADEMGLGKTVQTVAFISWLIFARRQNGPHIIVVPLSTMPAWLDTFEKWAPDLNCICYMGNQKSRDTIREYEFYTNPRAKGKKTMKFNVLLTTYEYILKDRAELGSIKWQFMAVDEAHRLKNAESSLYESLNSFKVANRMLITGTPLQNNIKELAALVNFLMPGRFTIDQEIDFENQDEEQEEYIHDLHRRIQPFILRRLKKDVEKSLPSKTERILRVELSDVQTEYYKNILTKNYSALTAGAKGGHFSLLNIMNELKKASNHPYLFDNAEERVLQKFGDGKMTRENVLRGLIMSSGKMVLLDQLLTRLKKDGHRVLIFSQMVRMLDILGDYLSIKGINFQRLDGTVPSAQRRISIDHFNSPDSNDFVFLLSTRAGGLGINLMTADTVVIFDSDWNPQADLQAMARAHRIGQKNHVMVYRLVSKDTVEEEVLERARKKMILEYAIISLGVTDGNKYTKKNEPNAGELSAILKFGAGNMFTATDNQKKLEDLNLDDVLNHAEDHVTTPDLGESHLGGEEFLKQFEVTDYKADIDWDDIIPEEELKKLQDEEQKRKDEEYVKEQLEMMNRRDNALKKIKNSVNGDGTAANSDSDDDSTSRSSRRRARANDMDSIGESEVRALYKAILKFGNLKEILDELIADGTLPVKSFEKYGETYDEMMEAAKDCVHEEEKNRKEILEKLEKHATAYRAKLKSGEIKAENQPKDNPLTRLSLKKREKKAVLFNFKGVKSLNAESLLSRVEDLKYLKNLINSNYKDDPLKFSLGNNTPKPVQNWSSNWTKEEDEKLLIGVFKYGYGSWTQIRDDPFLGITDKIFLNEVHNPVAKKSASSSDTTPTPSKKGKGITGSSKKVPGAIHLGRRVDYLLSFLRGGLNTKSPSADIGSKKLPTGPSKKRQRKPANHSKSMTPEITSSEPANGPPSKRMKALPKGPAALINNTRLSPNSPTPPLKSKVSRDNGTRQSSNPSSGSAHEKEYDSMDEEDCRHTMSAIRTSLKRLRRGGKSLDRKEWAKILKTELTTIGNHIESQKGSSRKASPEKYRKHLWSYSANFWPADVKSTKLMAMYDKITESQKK
Chain of Protein translocase subunit SecA (Escherichia coli (strain K12)) (P10408 whole entry): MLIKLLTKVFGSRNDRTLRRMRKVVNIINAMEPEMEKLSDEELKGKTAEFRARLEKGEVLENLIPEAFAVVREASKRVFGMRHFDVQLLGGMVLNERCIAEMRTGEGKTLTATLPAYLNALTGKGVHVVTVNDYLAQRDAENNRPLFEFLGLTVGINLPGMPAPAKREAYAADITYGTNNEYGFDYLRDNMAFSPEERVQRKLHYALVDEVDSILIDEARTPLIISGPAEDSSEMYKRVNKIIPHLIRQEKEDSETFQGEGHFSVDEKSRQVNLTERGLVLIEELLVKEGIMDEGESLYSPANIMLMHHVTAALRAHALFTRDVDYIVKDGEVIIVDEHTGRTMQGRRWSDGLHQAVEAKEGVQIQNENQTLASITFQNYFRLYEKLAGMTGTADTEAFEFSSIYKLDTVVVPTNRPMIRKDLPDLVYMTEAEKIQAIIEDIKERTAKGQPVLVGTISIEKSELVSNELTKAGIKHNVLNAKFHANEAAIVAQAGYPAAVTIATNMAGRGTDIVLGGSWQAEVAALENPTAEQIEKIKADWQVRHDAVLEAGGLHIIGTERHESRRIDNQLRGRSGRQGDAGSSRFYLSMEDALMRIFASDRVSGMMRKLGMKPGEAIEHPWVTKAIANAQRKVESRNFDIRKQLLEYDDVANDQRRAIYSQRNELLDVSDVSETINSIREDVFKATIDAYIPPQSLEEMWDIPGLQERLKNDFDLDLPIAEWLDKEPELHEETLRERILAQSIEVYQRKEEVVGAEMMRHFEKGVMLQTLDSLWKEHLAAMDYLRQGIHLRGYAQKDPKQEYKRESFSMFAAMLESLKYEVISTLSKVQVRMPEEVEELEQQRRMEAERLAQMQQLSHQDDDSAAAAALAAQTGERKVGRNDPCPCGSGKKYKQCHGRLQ

As for `CCc1ncc2c(n1)CN(Cc1nnc(C)o1)CC2`, the Percent Effect in experiment [1] was -0.796%; in [2], 2.74%; in experiment [3], -74%; in experiment [4], 3.02%; with Trypanosoma cruzi it was 6.07%; in experiment [5] it was 6.82%. For the same molecule, the Percent Effect in experiment [6] is 4.26%; in the experiment listed under Homo sapiens, -5.4%; in [7], 4.3%; in [8] it was 7.5%; in experiment [9], -6.64%.
Take `COc1ccc(OC)c(NC(=O)NCC(O)c2ccc(F)c(F)c2)c1` (stereo not given): the Percent Effect was -0.0799% in experiment [1]; 8.86% in experiment [2]; 8.98% in experiment [3]; -1.21% in experiment [4]; -5.44% in the experiment on Trypanosoma cruzi; 3.23% in experiment [5]. The Percent Effect is 15.6% in experiment [6]; 9.13% in the experiment listed under Homo sapiens; -1.04% in experiment [7]; 5.06% in [8]; -21.5% in experiment [9].
For the molecule `CNS(=O)(=O)c1cccc(C(C)NCc2ccccc2)c1` (stereo not given), the Percent Effect in experiment [1] is -0.281%; in experiment [2], -2.7%; in experiment [3], 1.68%; in [4], -2.19%; in the experiment with Trypanosoma cruzi, -5.08%; in experiment [5], 1.67%. Moreover, the Percent Effect in experiment [6] was 3.63%; in the experiment listed under Homo sapiens, -5.59%; in [7], 2.97%; in experiment [8], 1.22%; in [9] it was -1.16%.
Turning to `CN(CCc1cccs1)C1CCCN(Cc2noc(C3CC3)n2)C1` (stereo not given), the Percent Effect in [1] was -1.04%; in [2], 4.17%; in experiment [3] it was -15.1%; in experiment [4], -5.62%; in the experiment on Trypanosoma cruzi it was 2.82%; in [5], 10.2%. Moreover, the Percent Effect in experiment [6] was 15.6%; in the experiment listed under Homo sapiens it was -4.89%; in experiment [7], 3.16%; in experiment [8], 7.69%; in experiment [9], -3.54%.
As to `Cc1cc(C)n(CC(=O)N2CCC(NS(C)(=O)=O)CC2)n1`, the Percent Effect in experiment [1] is -2.87%; in [2], 15.8%; in experiment [3], 1.32%; in experiment [4], 0.107%; in the experiment on Trypanosoma cruzi, -1.69%; in experiment [5], -2.3%. The Percent Effect in [6] is 8.69%; in the experiment listed under Homo sapiens, -0.413%; in experiment [7], 5.39%; in [8], 12.2%; in [9] it was -9.21%.
For the molecule `CN(C)C(=O)CN1C[C@@H]2CC[C@H](C1)N(Cc1cccc(Cl)c1Cl)C2`, the Percent Effect is 6.03% in experiment [1]; 2.74% in [2]; 1.3% in experiment [3]; -0.255% in experiment [4]; 2.58% in the experiment with Trypanosoma cruzi; -19.6% in [5]. The Percent Effect was 22.5% in [6]; 14% in the experiment filed under Homo sapiens; 10.4% in experiment [7]; 25.9% in [8]; 0.27% in experiment [9].
In the case of `C=C(Cl)CN1CCC(C(=O)c2cc(F)ccc2F)CC1`, the Percent Effect is -2.54% in experiment [1]; -13.2% in [2]; 5.79% in experiment [3]; -1.3% in [4]; 4.32% in the experiment on Trypanosoma cruzi; -0.766% in [5]. In addition, the Percent Effect in experiment [6] is -1.67%; in the experiment filed under Homo sapiens, 5.08%; in experiment [7] it was 0.49%; in experiment [8], 4.88%; in experiment [9], 6.62%.
Turning to `Cc1noc(CN(Cc2ccc3c(c2)OCO3)Cc2ccc(C)o2)n1`, the Percent Effect is -2.53% in [1]; 13.5% in experiment [2]; -9.33% in experiment [3]; -9.31% in experiment [4]; -5.75% in the experiment with Trypanosoma cruzi; 3.21% in [5]. Further, the Percent Effect is 13.3% in experiment [6]; 27.4% in the experiment filed under Homo sapiens; 8.37% in experiment [7]; 13.6% in experiment [8]; -6.37% in experiment [9].
As for `CCCn1c(C)c(CC(=O)NC)c2c1CC(C)(C)CC2=O`, the Percent Effect in experiment [1] is -4.47%; in [2] it was 2.6%; in [3] it was -16%; in experiment [4], 0.225%; in the experiment on Trypanosoma cruzi it was -1.08%; in [5], -6.9%. The Percent Effect in experiment [6] is 2.66%; in the experiment listed under Homo sapiens it was 2.97%; in experiment [7] it was 5.38%; in experiment [8], 8.64%; in [9], 2.86%.
As to `CCN(Cc1ccc2c(c1)OCO2)Cc1nc(C)no1`, the Percent Effect in experiment [1] is 2.35%; in experiment [2], 18.9%; in [3] it was -7.63%; in [4] it was -8.65%; in the experiment with Trypanosoma cruzi it was -8.96%; in [5], 2.4%. In addition, the Percent Effect in experiment [6] was 14.9%; in the experiment listed under Homo sapiens, 18.6%; in [7], 4.43%; in experiment [8], 6.17%; in [9] it was -4.89%.
